Experimental data as given in ChEMBL document CHEMBL1157539, “Thousands of chemical starting points for antimalarial lead identification” (Nature, 2010).

Columns and labels:
Format in all cases: functional
Plasmodium falciparum [1] = assay: GSK_TCMDC: Inhibition of Plasmodium falciparum 3D7 in whole red blood cells, using parasite LDH activity as an index of growth. Test compounds present at 2uM
Plasmodium falciparum [2] = assay: GSK_TCMDC: Inhibition of Plasmodium falciparum Dd2 in whole red blood cells, using parasite LDH activity as an index of growth. Test compounds present at 2uM
HepG2 = assay: GSK_TCMDC: Percent inhibition of human HepG2 cell line. Test compounds present at 10uM.

| SMILES | Inhibition (Plasmodium falciparum [1]) | Inhibition (Plasmodium falciparum [2]) | Inhibition (HepG2) |
| --- | --- | --- | --- |
| COc1ccc(CCNCc2cc3c(C(C)(C)C)nn(-c4ccc(Cl)cc4)c3[nH]c2=O)cc1OC | 100% | 99% | 13% |
| COc1cc(Nc2nccc(-c3c(-c4cccc(NC(=O)c5c(F)cccc5F)c4)nn4ncccc34)n2)cc(OC)c1OC | 98% | 97% | 96% |
| O=C(O)C(F)(F)F.c1cc(CN2CCCCC2)cc(-c2cccc(-c3nc4ccccc4[nH]3)c2)c1 | 100% | 37% | 39% |
| Cl.N#Cc1ccc2c(c1)CCN(CCC1CCC(NC(=O)Nc3cnc4ccccc4c3)CC1)C2 (stereo not given) | 93% | 9% | 14% |
| Oc1ccc2[nH]cc(C3CCN(CCC(c4ccccc4)c4ccccc4)CC3)c2c1 | 90% | 42% | 27% |
| CCc1ccc(-c2nc3cc(NC(=O)c4ccc([N+](=O)[O-])o4)ccc3o2)cc1 | 97% | 80% | 4% |
| O=C(O)C(F)(F)F.c1cc(-c2ccc(CNCc3ccsc3)cc2)cc(-c2nc3ccccc3[nH]2)c1 | 100% | 82% | 46% |
| COc1cccc(C(=O)Nc2ccc(Nc3nc(C)cc(N4CCCCC4)n3)cc2)c1OC | 92% | 27% | 47% |
| Cl.Clc1ccc(-n2cnc3c(Nc4ccc(Oc5ccccc5)cc4)ncnc32)cc1Cl | 99% | 65% | 4% |
| Cc1cnc(C(=O)Nc2cccc(-c3ccc(-c4nc5cc(F)ccc5[nH]4)cc3)c2)cn1 | 100% | 13% | 19% |
| O=C(Nc1ccc(Cl)cc1)Nc1ccc(-c2cccc(-c3nc4cc(F)ccc4[nH]3)c2)cc1 | 100% | 96% | 74% |
| COc1cc2nc(Cl)nc(Nc3ccncc3)c2cc1OC.Cl | 86% | 33% | 11% |
| Cl.N#Cc1ccc2c(c1)CN(CCC1CCC(NC(=O)c3cc4cnccc4[nH]3)CC1)CC2 (stereo not given) | 97% | 28% | 13% |
| COc1cc(Nc2nccc(NCC(O)c3ccc(C(F)(F)F)cc3)n2)cc(OC)c1OC (stereo not given) | 91% | 14% | 45% |
| CN1CCC(c2c[nH]c3ccc(NC(=O)Nc4ccc(-c5ccncc5)c(Cl)c4Cl)cc23)CC1 | 100% | 19% | 27% |
| Cl.c1ccc(Oc2ccc(Nc3ccnc4cc(-c5ccc(CN6CCNCC6)o5)ccc34)cc2)nc1 | 100% | 99% | 7% |
| COc1ccc(CNCc2cccc(-c3ccc(-c4nc5ccccc5[nH]4)s3)c2)cc1.O=C(O)C(F)(F)F | 90% | 52% | 14% |
| COc1ccc(C2(CNCC(O)c3cccc([N+](=O)[O-])c3)CCCC2)cc1OC (stereo not given) | 93% | 85% | 10% |
| CC(C)(C)c1ccc2[nH]c(-c3ccc(/C=C/C(=O)NCc4ccc(Cl)c(Cl)c4)cc3)nc2c1 | 97% | 17% | 41% |
| O=C(NCc1cccnc1)C(c1cc2ccccc2o1)N1CCN(C(c2ccccc2)c2ccccc2)CC1 (stereo not given) | 95% | 81% | 12% |
| CC(CNC1CCN(CCn2c(=O)ccc3ccc(F)cc32)CC1)c1ccccc1 (stereo not given) | 85% | 4% | 0% |
| Br.CC1(C)NC(N)=NC(=N)N1OCCc1ccccc1 | 96% | 95% | 70% |
| Cc1ccc(-n2c(Cc3cccc4ccccc34)nnc2SCCC#N)c(C)c1 | 95% | 98% | 0% |
| C=CCOC(=O)N1CCC(CNCc2cccc(-c3cccc(-c4nc5ccccc5[nH]4)c3)c2)C1.O=C(O)C(F)(F)F (stereo not given) | 100% | 46% | 16% |
| CS(=O)(=O)c1ccc(-c2nc(NCC3CCCCC3)cc(C(F)(F)F)n2)cc1 | 83% | 76% | 0% |
| C=CCOC(=O)N1CCC(CNCc2cccc(-c3cccc(-c4nc5cccc(C)c5[nH]4)c3)c2)C1.O=C(O)C(F)(F)F (stereo not given) | 100% | 69% | 22% |
| CCOc1c(CNCCCNc2nc3ccccc3[nH]2)cc(I)cc1OC.Cl | 100% | 4% | 42% |
| Cc1ccc2c(Cl)c(C(=O)N3CCCc4ccccc43)sc2c1 | 99% | 15% | 4% |

| SMILES | Inhibition (Plasmodium falciparum [1]) | Inhibition (Plasmodium falciparum [2]) | Inhibition (HepG2) |
| --- | --- | --- | --- |
| COc1ccc(CNC2Cc3ccccc3C2)cc1-c1cccc(S(=O)(=O)NCCN2CCCC2)c1.O=C(O)C(F)(F)F | 98% | 61% | 48% |
| Cc1nc(N/C(N)=N/C(=O)NC2CCCCC2)nc2ccccc12 | 95% | 99% | 21% |
| COc1ccc(C(=O)Cn2nc(-c3ccc(Cl)cc3)ccc2=O)c(OC)c1 | 93% | 70% | 0% |
| O=C(Nc1ccc(Cl)c(C(F)(F)F)c1)NC1CCN(CCCCCNC(=O)C2CC2c2ccc(Cl)c(Cl)c2)CC1 (stereo not given) | 100% | 41% | 79% |
| COc1ccc2ncc(F)c(CCN3CCC(NCc4ccc5c(c4)CCO5)CC3)c2n1.Cl | 100% | 30% | 20% |
| O=C(Nc1ccccc1C(F)(F)F)Nc1nn(Cc2c(F)cccc2Cl)cc1Br | 100% | 86% | 0% |
| CNc1nc(Nc2ccccc2C)nc2ccccc12.Cl | 100% | 81% | 17% |
| CN1CC[C@@H](Oc2cc(NC(=O)Nc3ccccc3Br)ccc2Cl)C1 | 100% | 6% | 26% |
| O=C(NOCc1ccccc1)c1cc(Cl)ccc1O | 83% | 0% | 2% |
| CN1CCN(Cc2ccc(-c3ccc4c(Nc5ccc(Cl)cc5F)ccnc4c3)o2)CC1 | 100% | 100% | 47% |
| Nc1n[nH]c(-c2ccccc2Nc2ccnc3cc(-c4nccs4)ccc23)n1 | 100% | 94% | 98% |
| COc1ccccc1CCNc1nc(C)cc(N[C@@H](CC(C)C)C(=O)NCCc2ccccc2)n1.O=C(O)C(F)(F)F | 97% | 81% | 12% |
| COc1ccc(-c2ccc(S(=O)(=O)Nc3cc4c(cc3OC(C)C)CCNCC4)cc2)cc1.Cl | 86% | 0% | 16% |
| COc1c(C2CCN(CCCCNC(=O)c3ccc(-c4ccc(C(=O)C(F)(F)F)cc4)cc3)CC2)ccc2c1CCCC2 | 81% | 33% | 99% |
| Cc1ccc(Nc2nccc(NCC(O)c3cccc(C)c3)n2)cc1 (stereo not given) | 90% | 23% | 22% |
| CCCCN(CCCC)/C(=N/C(=N)Nc1ccc(Cl)cc1)NCCCCCCN/C(=N\C(=N)Nc1ccc(Cl)cc1)N(CCCC)CCCC | 81% | 72% | 0% |
| O=C(Nc1ccc(OC(F)(F)F)cc1)NC1CCN(c2ccnc3ccccc23)C1.O=C(O)C(F)(F)F (stereo not given) | 100% | 89% | 25% |
| O=C(Nc1cccc(-c2cccc(-c3nc4ccccc4[nH]3)c2)c1)Nc1ccc(F)c(F)c1F | 98% | 95% | 78% |
| Br.CC(CCON1C(N)=NC(N)=NC1(C)C)c1ccc(Cl)c(Cl)c1 (stereo not given) | 98% | 97% | 60% |
| COc1cc(CCOc2c(C)nc(N)nc2N)cc(OC)c1OC.Cl | 93% | 0% | 59% |
| CC(C)Cn1c2ccccc2c2nc3nc(N)nc(N)c3nc21 | 93% | 0% | 36% |
| COc1ccc(-c2cc(C(=O)N[C@@H](Cc3ccccc3)C(=O)NCCN3CCCCC3)ccc2O)cc1 | 96% | 0% | 0% |
| COC(=O)C1(NC(=O)c2ccc(-n3nc(C)c(-c4ccccc4)c3N)cc2)CCCC1 | 96% | 81% | 9% |
| CS(=O)(=O)c1ccc(CNCc2cccc(-c3cccc(-c4nc5ccccc5[nH]4)c3)c2)cc1.O=C(O)C(F)(F)F | 100% | 47% | 3% |
| O=C(/C=C/c1ccc(Cl)c(Cl)c1)NCCCCCN1CCC(NC(=S)Nc2ccc(Cl)c(Cl)c2)CC1 | 99% | 65% | 29% |
| CNc1ccc(CNCc2ccc(-c3ccc(-c4nc5cc(C(F)(F)F)ccc5[nH]4)cc3)cc2)cc1.O=C(O)C(F)(F)F | 100% | 98% | 53% |
| Cc1[nH]c(C)c(-c2ccc(OCc3cc(F)cc(F)c3)nc2)c(=O)c1Br | 98% | 97% | 37% |
